Our source for the growth values is PubChem BioAssay (NCI).

This is part of a sample that, as a whole, favours compounds with a hit. Of some 83,000 tested, about 20% had one in any assay.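 Compound tested at a single concentration for 48 hours in 96-well plates; a percent growth value below 10 was scored as active.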 A number with no mark means an inactive call. Active and inactive are the calls of the source. *1 amine or outer side, *2 acyl side, *3 side chain or, on linkers, in order; H or OH if unused. Where a SMILES comes first, the peptide text is derived from it. [ ]: non-standard residue; d: D form. The star is where a group is joined. X5 = CCC(=O)CC1CC(C)CC(C(=O)[*:2])N1[*:1]; X4 = CCCCCCCCC(C)C(=O)*; Aib = CC(C)(N)C(=O)O; X6 = CC(CN(C)CCO)N*

Test in all cases: NCI-60 one-dose screen, 48 h (100 = growth as untreated, 0 = no growth, -100 = all killed)
What all share (conditions): 10 µM unless noted

The subject of assay [1] is SR leukemia.
Assay [2] deals with RPMI-8226 leukemia.
Assay [3] relates to OVCAR-8 ovarian.
For assay [4], the system named is OVCAR-5 ovarian.
Assay [5] concerns SK-OV-3 ovarian.
The test system of assay [6] is IGROV1 ovarian.
The test system of assay [7] is OVCAR-3 ovarian.
Assay [8] deals with HS 578T breast.
The subject of assay [9] is NCI/ADR-RES ovarian.
Assay [10] has as its system OVCAR-4 ovarian.

For `Nc1ccc(Oc2ccccc2)c(Cl)c1`, the growth in assay [1] is 92.1%; in [2], 101%; in assay [3], 95%; in [4], 83.9%; in [5], 91.6%; in assay [6], 112%. Also, the values for the growth in assay [7], in assay [8] and in assay [9] were 113%, 91.7% and 114%, respectively.

As for `CCCCCC[C@@H](O)C/C=C\CCCCCCCC(=O)OCCOC`, the growth was 122% in assay [1]; 102% in assay [2]; 101% in [3]; 98.4% in assay [10]; 114% in assay [6]; 112% in assay [7]. The growth in assay [8] was 101%; in assay [9], 104%.

As to `O=C1c2ccccc2Cc2cccc(Cl)c21`, the growth in assay [1] is 64.1%; in assay [2] it was 106%; in assay [3] it was 108%; in assay [10], 108%; in assay [5], 98%; in assay [6], 88.7%. The growth is 108% in assay [7], 112% in assay [8] and 96% in assay [9].

As to `NC(=S)N/N=C/c1ncccc1O`, the growth is 12.1% in assay [1]; 11.3% in [2]; -8.61% (active) in assay [4]; 35.2% in assay [10]; 47.3% in assay [5]; -11.2% (active) in assay [6]. Besides, the growth in [7] was 27.7%; in assay [9], -27.4% (active).

Take `CCCCCCCCC(C)C(=O)N1CCCC1C(=O)N1C(CC(=O)CC)CC(C)CC1C(=O)NC(C)C(=O)NC(C)(C)C(=O)NC(C)(C)C(=O)NC(C(=O)NC(C)C(=O)NC(C)(C)C(=O)NC(C)(C)C(=O)NC(C)CN(C)CCO)C(C)CC` (stereo not given) (X4-P[X5]A[Aib][Aib]IA[Aib][Aib]-X6; configuration not given here): the growth in assay [1] was -44.2% (active); in assay [2] it was -42.5% (active); in assay [4], -82.2% (active); in [10] it was -12.9% (active); in assay [5] it was -23.8% (active); in assay [6], -60.3% (active). Besides, the figures for the growth in [7] and in assay [9] were -54.6% (active) and -36.9% (active), respectively.

Take `COc1cc(NC(=O)C2=C(C)NC(C)=C(C(=O)Nc3cc(OC)c(Cl)cc3OC)C2c2cccc([N+](=O)[O-])c2)c(OC)cc1Cl`: the growth in assay [2] is 25.6%; in assay [3] it was 38.3%; in assay [4], 34.4%; in [10], 39.4%; in assay [5], 52.1%; in assay [6] it was 11.4%. For the same compound, the growth in [7] was 32.3%; in assay [8] it was 8.61% (active); in [9], 22%.

On to `C[C@@]1(CO)[C@H](O)CC[C@@]2(C)[C@H]1CC[C@H]1C[C@@H]3C[C@@]12CC[C@@]3(O)COC(=O)CN`, for which the growth in assay [1] is 18.9%; in assay [2], 43%; in [4], 24.7%; in assay [10], 87.9%; in assay [5] it was 74.8%; in assay [6] it was 33.5%. The growth is 70.9% in [7] and 11.1% in assay [9].

In the case of `Cc1ccccc1N=C(N)Nc1ccccc1C` (tested in a mixture with another compound), the growth in [2] was 46.6%; in assay [3] it was 73.7%; in assay [4], 91.6%; in [10], 82.2%; in [5] it was 98.5%; in assay [6], 62.6%. For the same compound, the growth in assay [7] is 78.8%; in assay [8] it was 111%; in assay [9], 79.3%.

With `O=C(CCl)N1c2ccccc2Sc2c1ccc1ccccc21`, the growth in assay [1] is 12.9%; in [2], 36.1%; in assay [3], 64.2%; in assay [5] it was 106%; in [6] it was 34.4%; in assay [7], 74.3%. In addition, the values for the growth in assay [8] and in assay [9] were 82.1% and 75.3%, respectively.

On to `COc1cc(/C=C/C(=O)CC(=O)/C=C/c2ccc(O)c(OC)c2)ccc1O`, for which the growth in [1] is -5.89% (active); in assay [2] it was -30.3% (active); in assay [4], 61.1%; in [10] it was 65.8%; in assay [5], 75.3%; in assay [7], 37.3%. Further, the growth in assay [8] was 55.6%; in assay [9], 37.2%.

`O=C(OC12CC3CC(CC(C3)C1)C2)c1ccc(NCc2cc(O)ccc2O)cc1`: the growth in assay [1] is -19.4% (active); in assay [2] it was -36% (active); in [4] it was -63.4% (active); in assay [10] it was -85.5% (active); in assay [5], 45.7%; in [6], -81.4% (active). Moreover, the figures for the growth in [7] and in [9] were -90.3% (active) and -79.1% (active), respectively.

In the case of `Oc1ccc2ccccc2c1N=Nc1ccccn1`, the growth in assay [1] is 8.18% (active); in assay [3] it was 15.6%; in [4], 46.8%; in assay [10], -6.48% (active); in [5], 33.6%; in assay [6], 25%. Also, the growth in assay [7] is 20.7%; in assay [9], 0.488% (active).

`O=C1C=CC(=O)c2c(O)c(CO)c(CO)c(O)c21`: the growth in [1] is 83.3%; in assay [2] it was 18.2%; in assay [4] it was 84.8%; in assay [10] it was 64.9%; in [5] it was 109%; in [6], 52.7%. For the same compound, the growth in assay [7] is 98.3%; in assay [8] it was 113%; in assay [9], 97.2%.

Take `O=C(c1ccccc1)C(O)C(Br)(CBr)c1ccccc1` (stereo not given): the growth in assay [1] was 59.3%; in assay [2], 73.6%; in assay [3], 93.2%; in assay [10] it was 90.8%; in [6], 90.9%; in assay [7], 89.7%. In [9], the growth is 91.6%.

Consider `Cc1ccc(NC2=CC(=O)C(=O)c3ccccc32)cc1`, for which the growth in [1] is 25.9%; in assay [3], 25%; in [4], -25.4% (active); in [10], -0.0623% (active); in [5] it was 79.9%; in assay [6] it was 17.6%. For the same compound, the growth is 13.7% in assay [7], 16.3% in assay [8] and 19.3% in assay [9].
